Measurements from PubChem BioAssay AID1053119 (Broad Institute, 2014).
Potency and affinity values are given separately. Records with an inconclusive call do not appear. A number with no mark means an inactive call.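 The calls were made as follows: active = signal loss from cell killing with fitted potency at or below twice the top valid dose; inconclusive = flat drop of 30 to 70%, or unreliable curve fit; inactive = opposite direction, flat within 30%, or weaker potency.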

Experiment: A549 cell cytotoxicity, dose response, cytotoxicity control, cherry-picks, 26 µM top dose (AID 1053119);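 also: 0% = neutral control wells and -100% = 10 µM mitoxantrone wells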
Settings: A549 viability, CellTiter-Glo ATP luminescence, 72 h; series mostly up to 26 µM; activity change, negative = cytotoxicity: at the top concentration

SMILES	activity change, negative = cytotoxicity
C[C@H](CO)N1C[C@H](C)[C@@H](CN(C)C(=O)c2cccc(F)c2)Oc2ncc(-c3ccccc3)cc2C1=O	-7.25%
O=C(Nc1nc(-c2ccncc2)cs1)C1COc2ccccc2O1 (configuration not stated)	-13.6%
O=C(Nc1ccccc1F)N1C[C@@H]2[C@H](c3ccccc31)[C@H](CO)N2C(=O)C1CC1	-11.8% [at 23.5 µM]
COc1cccc(-c2ccc3c(c2)[C@@H]2[C@@H](CCN2S(=O)(=O)c2cccc(OC)c2)[C@@H](CO)N3)c1	-1.38%
C[C@H]1CN([C@@H](C)CO)C(=O)c2cc(-c3ccccc3)cnc2O[C@H]1CN(C)C(=O)c1cccc(F)c1	-9.13%
C[C@H](O)C#Cc1ccc2c(c1)O[C@H](CN(C)C)[C@H](C)CN([C@@H](C)CO)S2(=O)=O	1.47%
COC(=O)C[C@H]1CC[C@@H]2[C@H](COc3ccc(NC(=O)Cc4cccs4)cc3C(=O)N2C)O1	2.92% [at 23.5 µM]
COCC(=O)Nc1ccc2c(c1)C(=O)N(C)[C@H]1CC[C@H](CC(=O)NCc3ccccc3Cl)O[C@@H]1CO2	-12% [at 23.5 µM]
CN(C)C(=O)c1ccc(-c2ccc3c(c2)[C@@H]2[C@@H](CCN2C(=O)c2ccc(F)cc2)[C@H](CO)N3C)cc1	-11.7%
CCC(C)(C)NC(=O)C(OC(=O)c1ccco1)c1ccccc1OC (configuration not stated)	-3.54%
C[C@H](CO)N1C[C@H](C)[C@@H](CN(C)Cc2ccc(-c3ccccc3)cc2)Oc2ccc(NC(=O)C3CCCCC3)cc2C1=O	-11.6%
C[C@@H]1CN([C@@H](C)CO)C(=O)c2cc(-c3ccccc3)cnc2O[C@@H]1CN(C)Cc1ccccc1	-4.5%
CCc1ccc(NC(=O)CSc2nnc(-c3ccco3)o2)cc1	-8.55%
Nc1c(C(=O)NCc2ccco2)nnn1Cc1ccccc1	-6.95%
C[C@H](O)C#Cc1ccc2c(c1)O[C@H](CN(C)C)[C@@H](C)CN([C@@H](C)CO)S2(=O)=O	4.25%
C[C@@H]1CN([C@H](C)CO)C(=O)c2cc(NC(=O)CCCN(C)C)ccc2O[C@H]1CN(C)Cc1ccc(-c2ccccc2)cc1	-1.25%
C[C@H](O)C#Cc1ccc2c(c1)O[C@@H](CN(C)C)[C@H](C)CN([C@@H](C)CO)S2(=O)=O	-2.13%
c1ccc2[nH]c(SCc3cn4cccnc4n3)nc2c1	9.45%
Cc1ccc(-c2nc3ncccc3o2)cc1NC(=O)c1ccco1	-0.724%

SMILES	activity change, negative = cytotoxicity
N#Cc1ccc(-c2ccc3c(c2)[C@@H]2[C@@H](CCN2S(=O)(=O)c2cccc(F)c2)[C@H](CO)N3)cc1	-4.73%
Cc1oc2ccc(O)cc2c1C(=O)c1ccc(Br)cc1	-18.2%
Cc1ccc(NC(=O)COC(=O)c2cc(Cl)ccc2[N+](=O)[O-])c(C)c1	-3.19%
COc1cccc(CN2CCN(C(=O)c3ccc(-c4ccccc4)cc3)CC2)c1OC	4.35%
O=C(CSc1nc2ncc(Cl)cc2[nH]1)c1c[nH]c2ccccc12	3.79%
O=C(c1cccnc1)N1C[C@H]2[C@@H](c3ccccc31)[C@H](CO)N2CC1CCCC1	-2.73% [at 23.5 µM]
Cc1c(NC(=O)c2ccc3nsnc3c2)cccc1[N+](=O)[O-]	-0.314%
C[C@@H]1CN([C@H](C)CO)C(=O)c2cc(-c3ccccc3)cnc2O[C@H]1CN(C)Cc1ccccc1	-7.15%
CO[C@H]1CN(C)C(=O)c2ccc(NC(=O)Nc3cc(Cl)cc(Cl)c3)cc2OC[C@H](C)NC[C@@H]1C	-0.958% [at 8 µM]
COCC(=O)Nc1ccc2c(c1)C(=O)N(C)[C@@H]1CC[C@H](CC(=O)NCc3ccccc3Cl)O[C@H]1CO2	1.18%
C[C@H]1CN([C@@H](C)CO)C(=O)c2cc(NC(=O)C3CCCCC3)ccc2O[C@H]1CN(C)Cc1ccc(-c2ccccc2)cc1	-12.8%
C[C@@H]1CN([C@@H](C)CO)C(=O)c2cc(-c3ccncc3)cnc2O[C@@H]1CN(C)C(=O)Cc1cccnc1	3.71%
COc1ccc(-c2oc3ncnc(NCCCN4CCOCC4)c3c2-c2ccc(OC)cc2)cc1	-31%
CO[C@H]1CN(C)C(=O)c2cc(NC(=O)Nc3cc(Cl)cc(Cl)c3)ccc2OC[C@H](C)NC[C@@H]1C	8.32%
O=S(=O)(c1cccc(F)c1)N1CC[C@H]2[C@H](CO)Nc3ccc(-c4cccc(F)c4)cc3[C@H]21	-1.9%
C[C@H](CO)N1C[C@H](C)[C@H](CN(C)C)Oc2cc(C#C[C@@H](C)O)ccc2S1(=O)=O	14.3%
CC(C)NC(=O)N(C)C[C@H]1Oc2ccc(NC(=O)CCN3CCOCC3)cc2C(=O)N([C@H](C)CO)C[C@@H]1C	3.85%
COCC(=O)Nc1ccc2c(c1)C(=O)N(C)[C@H]1CC[C@H](CC(=O)NCc3ccccc3Cl)O[C@H]1CO2	-11.8%
